Assay results from PubChem BioAssay (NCATS).
Results filed as inconclusive are left out. Calls of active or inactive are those of the source. Calls follow the shape of the dose curve; as a rule, active = well fitted curve in the direction sought with a large enough effect; inconclusive = small, poorly fitted or top-dose-only effect, or another doubt; inactive = no such curve, though single readings can be large; an effect the other way counts as inactive or inconclusive. Where a SMILES comes first, the peptide text is derived from it. [ ]: non-standard residue; d: D form. pGlu = O=C1CC[C@@H](C(=O)O)N1

How the values were obtained:
[1] = qHTS of pediatric cancer cell lines to identify multiple opportunities for drug repurposing: Primary screen for OHS-50 cells (AID 1347103); also: nearly all actives have a fitted effect of over 40% in size
In short: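 Cells (500-1,000/well) rested 5 h, then received compounds for 48 h; metabolically active cells were measured by CellTiter-Glo luminescence. Final concentrations spanned up to 46 µM (MIPE, 11-point) or 0.59 nM-46 µM (NPC, 8-point) in primary screens, 11-point in follow-ups.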

[2] = qHTS of pediatric cancer cell lines to identify multiple opportunities for drug repurposing: Primary screen for RD cells (AID 1347104); also: nearly all actives have a fitted effect of over 55% in size
In short: (§1)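 Quantitative HTS format: each compound titrated (MIPE 11 points from 0.78 nM, NPC 8 points from 0.59 nM) onto cells plated 5 hours earlier. After 48 h at 37 degrees C, CellTiter-Glo luminescence was recorded.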

[3] = qHTS of pediatric cancer cell lines to identify multiple opportunities for drug repurposing: Primary screen for MG 63 (6-TG R) cells (AID 1347105); also: nearly all actives have a fitted effect of over 50% in size
In short: as §1

[4] = qHTS of pediatric cancer cell lines to identify multiple opportunities for drug repurposing: Primary screen for control Hh wild type fibroblast cells (AID 1347106);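 also: series mostly up to about 46 µM; a drop in luminescence marks cytotoxicity and a rise apparent proliferation; nearly all actives have a fitted effect of over 55% in size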
In short: (§2)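 Viability after 48 h compound treatment at 37C, 500-1,000 cells/well, read as ATP luminescence with CellTiter-Glo. Primary screens used 11-point (MIPE, 0.78 nM-46 µM) or 8-point (NPC, 0.59 nM-46 µM) final concentrations; follow-up screens used 11-point dilutions.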

[5] = qHTS of pediatric cancer cell lines to identify multiple opportunities for drug repurposing: Primary screen for Rh30 cells (AID 1347107); also: series mostly up to about 46 µM; nearly all actives have a fitted effect of over 75% in size
In short: as §2

[6] = qHTS of pediatric cancer cell lines to identify multiple opportunities for drug repurposing: Primary screen for Rh41 cells (AID 1347108);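 also: series mostly up to about 46 µM; luminescence drop marks cytotoxic hits; nearly all actives have a fitted effect of over 70% in size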
In short: as §1

Measured: Potency

COc1ccc2c(c1)c(CC(=O)OC/C=C(\C)CC/C=C(\C)CCC=C(C)C)c(C)n2C(=O)c1ccc(Cl)cc1
inactive: all assays above

COc1ccc2nc(SCc3ncc(C)c(OC)c3C)[nH]c2c1
inactive: all assays above

O=C(O)c1[nH]n(-c2ccc(S(=O)(=O)O)cc2)c(=O)c1N=Nc1ccc(S(=O)(=O)O)cc1
inactive: all assays above

O=C(CCCl)NCc1ccccc1
inactive: all assays above

COc1ccc(/C(C)=C/C(=O)O)c(OC)c1
inactive: all assays above

CCOC(=O)c1ccc(OCCN2C[C@H](O)[C@@H](O)[C@H](O)[C@H]2CO)cc1
inactive: all assays above

CCN1CCN(C(=O)N[C@@H](C(=O)N[C@@H]2C(=O)N3[C@@H]2SC(C)(C)[C@H]3C(=O)O)c2ccccc2)C(=O)C1=O
inactive: all assays above

Cc1cc(=O)oc2cc(O[C@@H]3SC[C@@H](O)[C@H](O)[C@H]3O)ccc12
inactive: all assays above

CN=C(N)NC(=O)Nc1c(C)cccc1C
inactive: all assays above

CO/N=C(\C(=O)O)c1csc(NC(=O)CCl)n1
inactive: all assays above

O=[N+]([O-])c1nccn1CO[C@@H](CO)[C@H](O)CO
inactive: all assays above

C[N+]1(C)CCC(OC(=O)C(O)(c2ccccc2)C2CCCC2)C1 (stereo not given)
inactive: all assays above

CCOCCn1c(C2CCN(CCc3ccc(C(C)(C)C(=O)O)cc3)CC2)nc2ccccc21
inactive: all assays above

CCNC(=O)[C@@H]1CCCN1C(=O)[C@H](CCCN=C(N)N)NC(=O)[C@H](CC(C)C)NC(=O)CNC(=O)[C@H](Cc1ccc(O)cc1)NC(=O)[C@H](CO)NC(=O)[C@H](Cc1c[nH]c2ccccc12)NC(=O)[C@H](Cc1cnc[nH]1)NC(=O)[C@@H]1CCC(=O)N1 ([pGlu]HWSYGLRP-NHEt)
inactive: all assays above

CC(NC(CCc1ccccc1)C(=O)O)C(=O)N1C(=O)N(C)CC1C(=O)O (stereo not given)
inactive: all assays above

Cc1cccc(C)c1NC(=O)c1ccc(N)cc1
inactive: all assays above

CN1Cc2cc(C(=O)N3CCC(C4CCNCC4)CC3)ccc2N[C@@H](CC(=O)O)C1=O
inactive: all assays above

CCCC(=O)Nc1ccc(O)c(C(C)=O)c1
inactive: all assays above

O=C1[C@@H]2[C@H]3CC[C@H](C3)[C@@H]2C(=O)N1CCCCN1CCN(c2ncccn2)CC1
inactive: all assays above

Cc1ccc(C(=O)C(=O)O)cc1C
inactive: all assays above

CCCc1c2oc(C(=O)O)cc(=O)c2cc2c(=O)cc(C(=O)O)n(CC)c12
inactive: all assays above

CCCCCN(CCCOC)C(=O)C(CCC(=O)O)NC(=O)c1ccc(Cl)c(Cl)c1 (stereo not given)
inactive: all assays above

Cc1ccc(C(C)OC(=O)C2(C)CCC(C(=O)O)C2(C)C)cc1 (stereo not given)
inactive: all assays above

COc1c(N2C[C@@H]3CCCN[C@@H]3C2)c(F)cc2c(=O)c(C(=O)O)cn(C3CC3)c12
inactive: all assays above

C1N2CN3CN1CN(C2)C3
inactive: all assays above

CC(=O)N(c1onc(C)c1C)S(=O)(=O)c1ccc(N)cc1
inactive: all assays above

Nc1ncnc2nc[nH]c12
inactive: all assays above

O=C(O)c1cn(C2CC2)c2cc(Cl)c(F)cc2c1=O
inactive: all assays above

CCOC(=O)NNc1ccc(N(CC)CC(C)O)nn1 (stereo not given)
inactive: all assays above

CCOC(=O)C(O)c1ccccc1 (stereo not given)
inactive: all assays above

Nc1ccc(C(=O)OCC(O)CO)cc1 (stereo not given)
inactive: all assays above

Cn1cc(S(C)=O)c(=O)c2ccc(F)cc21 (stereo not given)
inactive: all assays above

COc1ccc2cc(C=O)ccc2c1
inactive: all assays above

Nc1ccc(C(=O)N2CC3CC(CN(Cc4ccccc4)C3)C2)cc1
inactive: all assays above

N#Cc1cc(NC(=O)C(=O)O)c(Cl)c(NC(=O)C(=O)O)c1
inactive: all assays above

COC(=O)/C=C\C(=O)OC
inactive: all assays above

CO[C@]1(NC(=O)CSC(F)F)C(=O)N2C(C(=O)O)=C(CSc3nnnn3CCO)CO[C@H]21
inactive: all assays above

C[C@H](CN1CCCC1)C(=O)c1ccc(C(F)(F)F)cc1
inactive: all assays above

Cc1oc(=O)oc1COC(=O)[C@@H]1N2C(=O)[C@@H](NC(=O)[C@H](N)c3ccccc3)[C@H]2SC1(C)C
inactive: all assays above

Cc1c(F)cc2c(=O)c(C(=O)O)cn3c2c1CCC3C (stereo not given)
inactive: all assays above

Cc1ccc2ccc(Cl)cc2n1
inactive: all assays above

NS(=O)(=O)c1cc2c(cc1Cl)CN(C1CCCCC1)C2=O
inactive: all assays above

O=C(O)/C=C(\CC(=O)O)C(=O)O
inactive: all assays above

C/C(=C1\CCOC(=O)S1)N(C=O)Cc1cnc(C)nc1N
inactive: all assays above

OC1(c2ccccc2)CCNCC1
inactive: all assays above

CCOc1c(N2CCOCC2)cnn(C)c1=O
inactive: all assays above

CN(CC1(C)CCCO1)S(=O)(=O)c1ccc(Cl)c(S(N)(=O)=O)c1 (stereo not given)
inactive: all assays above

CC(=O)N(CC(=O)N(C)C)c1ccccc1
inactive: all assays above

CC(CCc1ccc2c(c1)OCO2)NN (stereo not given)
inactive: all assays above

CC1(C)OC(=O)Nc2ccc(Br)cc21
inactive: all assays above

CCCCCCCCCCCCCCCCCCN(C)C
inactive: all assays above

Brc1ccccc1-c1ccccc1
inactive: all assays above

OCCc1ccccc1
inactive: all assays above

COC(=O)CCCCC(CCSS/C(CCO)=C(\C)N(C=O)Cc1cnc(C)nc1N)SC(C)=O (stereo not given)
inactive: all assays above

COc1cc(OC)nc(O[C@H](C(=O)O)C(OC)(c2ccccc2)c2ccccc2)n1
inactive: all assays above

O=C(O)CNC(=O)CNC(=O)CNC(=O)CSC(=O)c1ccccc1
inactive: all assays above

C[C@H]1C[C@H](O)c2ccsc2S1(=O)=O
inactive: all assays above

Cc1onc(-c2c(Cl)cccc2Cl)c1C(=O)Cl
inactive: all assays above

CC(=O)Nc1c(I)c(NC(C)=O)c(I)c(C(=O)O)c1I
inactive: all assays above

COc1cc(C(=O)NC2CCCNC2)cc(OC)c1OC (stereo not given)
inactive: all assays above
